# In all, about 2,200 compounds went through this assay and about 1,700 (77%) were called active.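 How the source made its calls: active means mean inhibition across replicate wells exceeding the computed hit threshold (cut at about 13% in these data); inactive means the rest.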 The set was probably picked from earlier hits. Not all results are given here.
# Biological target: Hepatocyte nuclear factor 4-alpha (Homo sapiens) (UniProt P41235)
# Test: blockers of HNF4 self-association – biochemical, split-luciferase complementation, luminescence, counter-screen for ABHD5-PLIN5 interaction inhibitor project (AID 651674);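 further: light from luciferase halves that rejoin when HNF4 fusion proteins dimerize; 0% = DMSO only wells and the 100% control is not given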
# Settings: HNF4 dimerization, at 4 µM, stronger effect = higher value
# Chain of Hepatocyte nuclear factor 4-alpha (Homo sapiens) (P41235 whole entry, looked up, the tested form may be a part): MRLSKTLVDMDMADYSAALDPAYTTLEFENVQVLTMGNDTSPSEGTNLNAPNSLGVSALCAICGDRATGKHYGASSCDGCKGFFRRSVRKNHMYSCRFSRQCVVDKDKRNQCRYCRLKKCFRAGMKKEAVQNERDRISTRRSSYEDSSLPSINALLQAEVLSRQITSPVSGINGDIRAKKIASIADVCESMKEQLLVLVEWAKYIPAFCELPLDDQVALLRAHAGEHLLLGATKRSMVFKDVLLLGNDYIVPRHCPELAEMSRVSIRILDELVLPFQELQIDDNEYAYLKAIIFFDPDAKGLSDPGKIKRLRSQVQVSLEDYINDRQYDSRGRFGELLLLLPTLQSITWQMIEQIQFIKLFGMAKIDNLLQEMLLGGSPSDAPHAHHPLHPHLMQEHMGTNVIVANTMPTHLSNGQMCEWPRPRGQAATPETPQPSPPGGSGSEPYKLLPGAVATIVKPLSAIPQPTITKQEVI
row,SMILES,inhibition
1,O=C(c1cccnc1)N(c1cc2sc(=O)oc2c2ccccc12)S(=O)(=O)c1ccccc1,104% (active)
2,COc1ccc(CNC(=O)/C(C#N)=C/c2cccc(OC)c2OC)cc1,45.7% (active)
3,CCN(CC)CCN(C(=O)c1ccc2c(c1)CCCC2)c1nc2c(OC)cccc2s1,11.7% (inactive)
4,COc1ccc(N/C=C(\C2OC(=O)c3ccccc32)[N+](=O)[O-])cc1 (stereo not drawn),22.1% (active)
5,Cc1ccc(CS(=O)(=O)c2ncc(Cl)c(C(=O)Nc3nnc(C)s3)n2)cc1,91.8% (active)
6,NC(=O)c1nsc(C(=O)N(CC(=O)NCc2ccc(F)cc2)Cc2ccco2)c1N,2.04% (inactive)
7,COc1ccc(/C=C/C(=O)c2ccc(NS(=O)(=O)c3ccc(C)cc3)cc2)cc1O,54.5% (active)
8,O=c1[nH][nH]c2c1[C@H](c1ccc(Cl)cc1)O[C@H](CCc1ccccc1)C2,12% (inactive)
9,Cc1ccn(C(CC(=O)c2ccc(Br)cc2)C(=O)O)n1 (stereo not drawn),38.9% (active)
10,Cc1ccc(SC(CC(=O)c2ccc(C(C)(C)C)cc2)C(=O)O)cc1 (stereo not drawn),89.8% (active)
11,COC(=O)C1(C)NC(c2ccccc2OC)C2C(=O)N(c3ccccc3)C(=O)C21 (stereo not drawn),2.83% (inactive)
12,CCOC(=O)C(=Cc1ccccc1)C(=O)c1ccccc1,97% (active)
13,CCN(CCCNC(=O)c1ccc2c(c1)NC(=O)CN2C)c1cccc(C)c1,76.9% (active)
14,O=C(Nc1ccccc1)c1nnsc1S(=O)(=O)c1ccc(Cl)cc1,100% (active)
15,Nc1cccc(OCCCCCOc2cccc(N)c2)c1,-6.94% (inactive)
16,Cc1nc2sc(C(c3ccco3)N3CCOCC3)c(O)n2n1 (stereo not drawn),-1.74% (inactive)
17,Cc1cc(-c2n[nH]c(=S)n2/N=C/C(Br)=C/c2ccccc2)n[nH]1,86.5% (active)
18,O=c1[nH]c(/C=C\c2cccc(C(F)(F)F)c2)nc(O)c1[N+](=O)[O-],73.2% (active)
19,CCc1ccc(NC(=O)CSc2nnc(-c3cnccn3)n2Cc2ccco2)cc1,25.6% (active)
20,Cc1cccc(C)c1NC(=O)C(Cl)C(=O)c1ccccc1 (stereo not drawn),58.4% (active)

row,SMILES,inhibition
1,COC(C/C=C/C(=O)[C@@H](C)OCc1ccccc1)OC,44.4% (active)
2,COc1ccc(C(C[N+](=O)[O-])n2nc(C)cc2C)cc1 (stereo not drawn),87.3% (active)
3,CN(C)CCCNC(=O)/C=C/c1ccc(OCc2c(F)cccc2Cl)cc1,6.86% (inactive)
4,CC1(Oc2ccccc2-c2ccno2)CCN(Cc2ccc(-c3ccccc3)o2)C1 (stereo not drawn),48.5% (active)
5,O=C(Nc1nc(-c2ccco2)c(-c2ccco2)s1)c1ccco1,77.9% (active)
6,COc1ccc(CCNC(=O)c2nnc(CS(=O)(=O)c3ccccc3)o2)cc1OC,2.92% (inactive)
7,COc1ccc2c(c1OC)C(=O)OC2Nc1nc(-c2ccccc2)cs1 (stereo not drawn),56.7% (active)
8,c1ccc(CCC2=NCCn3cccc32)cc1,4.26% (inactive)
9,O=C(NC1CCCCC1)C(c1cc2ccccc2o1)n1c(=O)c(-c2ccco2)nc2ccccc21 (stereo not drawn),12.5% (active)
10,Cc1c(CCOC(=O)CC23CC4CC(CC(C)(C4)C2)C3)sc[n+]1Cc1ccc([N+](=O)[O-])cc1,5.79% (inactive)
11,O=C(O)c1ccc2c(c1)C(=O)N(c1ccc(/C=C/C(=O)c3ccccc3)cc1)C2=O,89.2% (active)
12,COC(=O)c1cnn2c(C(F)(F)F)cc(-c3ccco3)nc12,9.71% (inactive)
13,CCCCOC(=O)CNc1nnc(SCC(=O)OCC)[nH]c1=O,103% (active)
14,O=C(/C=C(O)/C=C/c1ccc(O)cc1)/C=C/c1ccc(O)cc1,74.4% (active)
15,COc1ccc2sc(-c3ccccc3OC)c(-c3ccc(OCCN4CCCC4)cc3)c2c1,7.03% (inactive)
16,Cc1cccc(CS(=O)(=O)c2ncc(Cl)c(C(=O)Nc3ccc(F)cc3)n2)c1,86.8% (active)
17,Cc1csc(NC(=O)NC2(C(F)(F)F)Oc3ccccc3O2)n1,99.4% (active)
18,Cn1sc(=O)c2cc(S(=O)(=O)NC3CC3)ccc21,106% (active)
19,O=C(NCCOCc1ccc(Cl)cc1)c1ncn[nH]1,2.01% (inactive)
20,Cc1nc(-c2ccccc2)sc1C(=O)/C=C/c1ccccc1,59.8% (active)

row,SMILES,inhibition
1,CC(=O)Nc1ccc(C=CC(=O)c2ccc([N+](=O)[O-])cc2)cc1,82.5% (active)
2,COc1ccc(-c2cc(C(F)(F)F)nc(S(C)(=O)=O)n2)cc1OC,80.6% (active)
3,CC(C)(C)C1C/C(=C/c2ccco2)C(=O)/C(=C/c2ccco2)C1 (stereo not drawn),78.9% (active)
4,O=C1C=CC(=O)N1c1ccc(N2CCCCC2)cc1,101% (active)
5,O=C1/C(=C\c2ccc(O)cc2)CCC1CNc1ccc(Cl)cc1 (stereo not drawn),50% (active)
6,Cc1ccc(-n2nc(-c3ccco3)cc2C(=O)NCc2cccnc2)cc1,79.1% (active)
7,CN1CCC[C@@H]1CCO[C@](C)(c1ccccc1)c1ccc(Cl)cc1,9.44% (inactive)
8,Cc1ccc2nc(-c3ccco3)c(Cc3cccc(Cl)c3)n2c1,49.6% (active)
9,CC(=O)N(c1ccc2oc(=O)sc2c1)S(=O)(=O)c1ccc(C)cc1,17.5% (active)
10,CC1(C)CCSC(/C=C/c2ccccc2)=N1,91.4% (active)
11,CCn1c(SC)nc(O)c(C(c2ccc(OC)c(O)c2)c2c(O)nc(SC)n(CC)c2=O)c1=O,52.2% (active)
12,O=[N+]([O-])c1c(NCCO)cc(Sc2nc3ccccc3s2)c2nonc12,115% (active)
13,O=C1/C(=C\c2ccc([N+](=O)[O-])cc2)CS(=O)(=O)C/C1=C/c1ccc([N+](=O)[O-])cc1,108% (active)
14,CCOC(=O)C(=Cc1ccccc1OC)C(=O)OCC,51.8% (active)
15,COc1ccccc1C1/C(=C(/O)c2ccc(C)cc2)C(=O)C(=O)N1Cc1ccco1 (stereo not drawn),10.7% (inactive)
16,CC1(C(=O)NCc2cccc3ccccc23)CCN1Cc1ccc(-c2ccccc2)o1 (stereo not drawn),40.2% (active)
17,O=C(/C(=C/c1cccc(Cl)c1)c1nc2ccccc2[nH]1)c1ccccc1,92% (active)
18,CSc1nnc(NC(=O)c2nc(S(=O)(=O)Cc3ccc(C)cc3)ncc2Cl)s1,50.1% (active)

# From PubChem BioAssay AID651674 (The Scripps Research Institute Molecular Screening Center, 2012)
